# Experimental data: the supplement of paper PMC3150612
# ± gives the standard deviation of the averaged measurements.
# Key:
# Drosophila melanogaster [1] = assay: olfactory response index (dipstick assay) (fraction of flies (RI; 1 aversion, 0.5 indifferent, 0 attraction)); higher = stronger aversion to the odorant; settings: odorant concentration: 1% v/v, male
# Drosophila melanogaster [2] = assay: as above; settings: odorant concentration: 1% v/v, female
# [3] = genotype (tubulin-GAL4 x UAS-RNAi line; control = progenitor): A5
# [4] = genotype (tubulin-GAL4 x UAS-RNAi line; control = progenitor): control
# [5] = genotype (tubulin-GAL4 x UAS-RNAi line; control = progenitor): obp 18a
# [6] = genotype (tubulin-GAL4 x UAS-RNAi line; control = progenitor): obp 22a
# [7] = genotype (tubulin-GAL4 x UAS-RNAi line; control = progenitor): obp 28a
# [8] = genotype (tubulin-GAL4 x UAS-RNAi line; control = progenitor): obp 56a
# [9] = genotype (tubulin-GAL4 x UAS-RNAi line; control = progenitor): obp 56c
# [10] = genotype (tubulin-GAL4 x UAS-RNAi line; control = progenitor): obp 56f
# [11] = genotype (tubulin-GAL4 x UAS-RNAi line; control = progenitor): obp 57a
# [12] = genotype (tubulin-GAL4 x UAS-RNAi line; control = progenitor): obp 57b
# [13] = genotype (tubulin-GAL4 x UAS-RNAi line; control = progenitor): obp 58c
# [14] = genotype (tubulin-GAL4 x UAS-RNAi line; control = progenitor): obp 59a
# [15] = genotype (tubulin-GAL4 x UAS-RNAi line; control = progenitor): obp 83a
# [16] = genotype (tubulin-GAL4 x UAS-RNAi line; control = progenitor): obp 83c
# [17] = genotype (tubulin-GAL4 x UAS-RNAi line; control = progenitor): obp 93a
# [18] = genotype (tubulin-GAL4 x UAS-RNAi line; control = progenitor): obp 99b
# [19] = genotype (tubulin-GAL4 x UAS-RNAi line; control = progenitor): obp 56h
smiles,measurement,setting,value
O=Cc1ccccc1 [benzaldehyde],olfactory response index,Drosophila melanogaster [1]; [3],0.725 ± 0.049
same,olfactory response index,Drosophila melanogaster [1]; [4],0.83 ± 0.13
same,olfactory response index,Drosophila melanogaster [1]; [5],0.53 ± 0.1
same,olfactory response index,Drosophila melanogaster [1]; [6],0.467 ± 0.074
same,olfactory response index,Drosophila melanogaster [1]; [7],0.621 ± 0.14
same,olfactory response index,Drosophila melanogaster [1]; [8],0.418 ± 0.068
same,olfactory response index,Drosophila melanogaster [1]; [9],0.522 ± 0.14
same,olfactory response index,Drosophila melanogaster [1]; [10],0.656 ± 0.11
same,olfactory response index,Drosophila melanogaster [1]; [11],0.547 ± 0.17
same,olfactory response index,Drosophila melanogaster [1]; [12],0.636 ± 0.024
same,olfactory response index,Drosophila melanogaster [1]; [13],0.702 ± 0.035
same,olfactory response index,Drosophila melanogaster [1]; [14],0.739 ± 0.0092
same,olfactory response index,Drosophila melanogaster [1]; [15],0.591 ± 0.15
same,olfactory response index,Drosophila melanogaster [1]; [16],0.557 ± 0.023
same,olfactory response index,Drosophila melanogaster [1]; [17],0.537 ± 0.042
same,olfactory response index,Drosophila melanogaster [1]; [18],0.299 ± 0.13
same,olfactory response index,Drosophila melanogaster [1]; [19],0.555 ± 0.12
same,olfactory response index,Drosophila melanogaster [2]; [3],0.8108 ± 0.005
same,olfactory response index,Drosophila melanogaster [2]; [4],0.694 ± 0.053
same,olfactory response index,Drosophila melanogaster [2]; [5],0.534 ± 0.029
same,olfactory response index,Drosophila melanogaster [2]; [6],0.708 ± 0.24
same,olfactory response index,Drosophila melanogaster [2]; [7],0.757 ± 0.076
same,olfactory response index,Drosophila melanogaster [2]; [8],0.683 ± 0.17
same,olfactory response index,Drosophila melanogaster [2]; [9],0.645 ± 0.031
same,olfactory response index,Drosophila melanogaster [2]; [10],0.75 ± 0.058
same,olfactory response index,Drosophila melanogaster [2]; [11],0.839 ± 0.059
same,olfactory response index,Drosophila melanogaster [2]; [12],0.748 ± 0.087
same,olfactory response index,Drosophila melanogaster [2]; genotype (tubulin-GAL4 x UAS-RNAi line; control = progenitor): obp 58b,0.753 ± 0.048
same,olfactory response index,Drosophila melanogaster [2]; [13],0.795 ± 0.051
same,olfactory response index,Drosophila melanogaster [2]; [14],0.863 ± 0.051
same,olfactory response index,Drosophila melanogaster [2]; [15],0.663 ± 0.16
same,olfactory response index,Drosophila melanogaster [2]; [16],0.797 ± 0.16
same,olfactory response index,Drosophila melanogaster [2]; [17],0.738 ± 0.11
same,olfactory response index,Drosophila melanogaster [2]; [18],0.379 ± 0.16
same,olfactory response index,Drosophila melanogaster [2]; [19],0.726 ± 0.091
